{
  "source": "the supplement of paper PMC8728848",
  "binders": {"B1": {"name": "Siglec-9 (Homo sapiens), Q9Y336 (protein)", "chain": "MLLLLLPLLWGRERAEGQTSKLLTMQSSVTVQEGLCVHVPCSFSYPSHGWIYPGPVVHGYWFREGANTDQDAPVATNNPARAVWEETRDRFHLLGDPHTKNCTLSIRDARRSDAGRYFFRMEKGSIKWNYKHHRLSVNVTALTHRPNILIPGTLESGCPQNLTCSVPWACEQGTPPMISWIGTSVSPLDPSTTRSSVLTLIPQPQDHGTSLTCQVTFPGASVTTNKTVHLNVSYPPQNLTMTVFQGDGTVSTVLGNGSSLSLPEGQSLRLVCAVDAVDSNPPARLSLSWRGLTLCPSQPSNPGVLELPWVHLRDAAEFTCRAQNPLGSQQVYLNVSLQSKATSGVTQGVVGGAGATALVFLSFCVIFVVVRSCRKKSARPAAGVGDTGIEDANAVRGSASQGPLTEPWAEDSPPDQPPPASARSSVGEGELQYASLSFQMVKPWDSRGQEATDTEYSEIKIHR"}},
  "assay_in_all_cases": "glycan array binding signal (z-score within array); higher = stronger binding",
  "conditions_in_all_cases": "glycan notation: IUPAC condensed, linker removed",
  "key": {"Fuc(a1-2)Gal": {"molecular_target": "Fuc(a1-2)Gal", "method_in_brief": "(§1)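 The binding signal is a Z-score computed within each array and averaged over linkers. Arrays of the same protein sequence at different concentrations or buffers were also averaged together. Data originate from 3228 arrays in the Consortium for Functional Glycomics database, kept only where the protein sequence was available.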"}, "[1]": {"molecular_target": "Fuc(a1-2)Gal(b1-4)[Fuc(a1-3)]GlcNAc", "method_in_brief": "as §1"}, "[2]": {"molecular_target": "Fuc(a1-2)Gal(b1-4)[Fuc(a1-3)]GlcNAc(b1-2)Man(a1-3)[Fuc(a1-2)Gal(b1-4)[Fuc(a1-3)]GlcNAc(b1-2)Man(a1-6)]Man(b1-4)GlcNAc(b1-4)[Fuc(a1-6)]GlcNAc", "method_in_brief": "as §1"}, "Fuc(a1-2)[Gal(a1-3)]Gal": {"molecular_target": "Fuc(a1-2)[Gal(a1-3)]Gal", "method_in_brief": "as §1"}, "[3]": {"molecular_target": "Fuc(a1-2)[Gal(a1-3)]Gal(b1-4)[Fuc(a1-3)]GlcNAc(b1-3)GalNAc", "method_in_brief": "as §1"}, "[4]": {"molecular_target": "Fuc(a1-2)[GalNAc(a1-3)]Gal(b1-3)GalNAc(b1-3)Gal(a1-4)Gal(b1-4)Glc", "method_in_brief": "as §1"}, "Fuc(a1-3)GlcNAc": {"molecular_target": "Fuc(a1-3)GlcNAc", "method_in_brief": "as §1"}, "[5]": {"molecular_target": "Fuc(a1-3)[Gal(b1-4)]GlcNAc(b1-3)Gal(b1-4)[Fuc(a1-3)]GlcNAc", "method_in_brief": "as §1"}, "[6]": {"molecular_target": "Fuc(a1-3)[Gal(b1-4)]GlcNAc(b1-6)GalNAc", "method_in_brief": "as §1"}, "[7]": {"molecular_target": "Fuc(a1-3)[Gal(b1-4)]GlcNAc6S", "method_in_brief": "as §1"}, "[8]": {"molecular_target": "Fuc(a1-3)[Gal3S(b1-4)]GlcNAc6S", "method_in_brief": "as §1"}, "[9]": {"molecular_target": "Gal(b1-3)GalNAc(a1-3)[Fuc(a1-2)]Gal(b1-4)Glc", "method_in_brief": "as §1"}, "[10]": {"molecular_target": "Gal(b1-3)GlcNAc(b1-3)Gal(b1-4)GlcNAc(b1-6)[Gal(b1-3)GlcNAc(b1-3)]Gal(b1-4)Glc", "method_in_brief": "as §1"}, "[11]": {"molecular_target": "Gal(b1-3)[Neu5Ac(a2-6)]GalNAc", "method_in_brief": "as §1"}, "Gal(b1-4)GlcNAc": {"molecular_target": "Gal(b1-4)GlcNAc", "method_in_brief": "as §1"}, "[12]": {"molecular_target": "Gal(b1-4)GlcNAc(b1-2)Man(a1-3)[Gal(b1-4)GlcNAc(b1-2)Man(a1-6)][Gal(b1-4)GlcNAc(b1-4)]Man(b1-4)GlcNAc(b1-4)[Fuc(a1-6)]GlcNAc", "method_in_brief": "as §1"}, "[13]": {"molecular_target": "Gal(b1-4)GlcNAc(b1-2)Man(a1-6)Man(b1-4)GlcNAc(b1-4)GlcNAc", "method_in_brief": "as §1"}, "[14]": {"molecular_target": "Gal(b1-4)GlcNAc(b1-3)Gal(b1-4)GlcNAc(b1-3)GalNAc", "method_in_brief": "as §1"}, "Gal(b1-4)GlcNAc6P": {"molecular_target": "Gal(b1-4)GlcNAc6P", "method_in_brief": "as §1"}, "Gal4S(b1-4)GlcNAc": {"molecular_target": "Gal4S(b1-4)GlcNAc", "method_in_brief": "as §1"}, "[15]": {"molecular_target": "GlcNAc(b1-3)Gal(b1-4)GlcNAc(b1-2)Man(a1-3)[GlcNAc(b1-3)Gal(b1-4)GlcNAc(b1-2)Man(a1-6)]Man(b1-4)GlcNAc(b1-4)GlcNAc", "method_in_brief": "as §1"}, "GlcNAc(b1-3)GalNAc": {"molecular_target": "GlcNAc(b1-3)GalNAc", "method_in_brief": "as §1"}, "[16]": {"molecular_target": "GlcNAc(b1-3)[GlcNAc(b1-6)]Gal(b1-4)GlcNAc", "method_in_brief": "as §1"}, "[17]": {"molecular_target": "GlcNAc(b1-4)Gal(b1-4)GlcNAc", "method_in_brief": "as §1"}, "[18]": {"molecular_target": "GlcNAc(b1-4)[GlcNAc(b1-6)]GalNAc", "method_in_brief": "as §1"}, "[19]": {"molecular_target": "GlcNAc(b1-6)Gal(b1-4)GlcNAc", "method_in_brief": "as §1"}, "[20]": {"molecular_target": "Man(a1-2)Man(a1-3)[Man(a1-2)Man(a1-6)]Man(a1-6)[Man(a1-2)Man(a1-2)Man(a1-3)]Man", "method_in_brief": "as §1"}, "[21]": {"molecular_target": "Man(a1-3)[Man(a1-6)]Man(a1-6)[Man(a1-3)]Man(b1-4)GlcNAc(b1-4)GlcNAc", "method_in_brief": "as §1"}, "[22]": {"molecular_target": "Neu5Ac(a2-3)Gal(b1-3)GalNAc6S", "method_in_brief": "as §1"}, "[23]": {"molecular_target": "Neu5Ac(a2-3)Gal(b1-3)GlcNAc(b1-6)GalNAc", "method_in_brief": "as §1"}},
  "note": "Many of the other results were omitted from the sample, so the strongest signals are more common in it than they were.",
  "data": [
    {"binder": "B1", "values": [
      {"measurement": "glycan array binding signal (z-score)", "setting": "Fuc(a1-2)Gal", "value": -0.211},
      {"measurement": "glycan array binding signal (z-score)", "setting": "[1]", "value": -0.153},
      {"measurement": "glycan array binding signal (z-score)", "setting": "[2]", "value": -0.277},
      {"measurement": "glycan array binding signal (z-score)", "setting": "Fuc(a1-2)[Gal(a1-3)]Gal", "value": -0.193},
      {"measurement": "glycan array binding signal (z-score)", "setting": "[3]", "value": -0.269},
      {"measurement": "glycan array binding signal (z-score)", "setting": "[4]", "value": -0.125},
      {"measurement": "glycan array binding signal (z-score)", "setting": "Fuc(a1-3)GlcNAc", "value": -0.293},
      {"measurement": "glycan array binding signal (z-score)", "setting": "[5]", "value": 0.166},
      {"measurement": "glycan array binding signal (z-score)", "setting": "[6]", "value": -0.063},
      {"measurement": "glycan array binding signal (z-score)", "setting": "[7]", "value": 3.1},
      {"measurement": "glycan array binding signal (z-score)", "setting": "[8]", "value": -0.041},
      {"measurement": "glycan array binding signal (z-score)", "setting": "[9]", "value": -0.434},
      {"measurement": "glycan array binding signal (z-score)", "setting": "[10]", "value": -0.039},
      {"measurement": "glycan array binding signal (z-score)", "setting": "[11]", "value": -0.173},
      {"measurement": "glycan array binding signal (z-score)", "setting": "Gal(b1-4)GlcNAc", "value": -0.244},
      {"measurement": "glycan array binding signal (z-score)", "setting": "[12]", "value": -0.418},
      {"measurement": "glycan array binding signal (z-score)", "setting": "[13]", "value": -0.333},
      {"measurement": "glycan array binding signal (z-score)", "setting": "[14]", "value": -0.054},
      {"measurement": "glycan array binding signal (z-score)", "setting": "Gal(b1-4)GlcNAc6P", "value": -0.074},
      {"measurement": "glycan array binding signal (z-score)", "setting": "Gal4S(b1-4)GlcNAc", "value": -0.304},
      {"measurement": "glycan array binding signal (z-score)", "setting": "[15]", "value": -0.042},
      {"measurement": "glycan array binding signal (z-score)", "setting": "GlcNAc(b1-3)GalNAc", "value": -0.152},
      {"measurement": "glycan array binding signal (z-score)", "setting": "[16]", "value": -0.322},
      {"measurement": "glycan array binding signal (z-score)", "setting": "[17]", "value": 0.012},
      {"measurement": "glycan array binding signal (z-score)", "setting": "[18]", "value": -0.132},
      {"measurement": "glycan array binding signal (z-score)", "setting": "[19]", "value": -0.081},
      {"measurement": "glycan array binding signal (z-score)", "setting": "[20]", "value": -0.055},
      {"measurement": "glycan array binding signal (z-score)", "setting": "[21]", "value": -0.007},
      {"measurement": "glycan array binding signal (z-score)", "setting": "[22]", "value": 1.05},
      {"measurement": "glycan array binding signal (z-score)", "setting": "[23]", "value": 0.961}
    ]}
  ]
}
